Data on eight molecules can be found in PubChem BioAssay (NCI).

Test systems include HCT-15 colon; HT29 colon; SNB-19 CNS; U251 CNS; PC-3 prostate; SK-MEL-5 melanoma; UACC-62 melanoma; LOX IMVI melanoma; SK-MEL-28 melanoma; SK-MEL-2 melanoma; EKVX NSCLC; SN12C renal; UO-31 renal; TK-10 renal; ACHN renal; CAKI-1 renal; A498 renal; CCRF-CEM leukemia; SNB-75 CNS; MOLT-4 leukemia.
Common to all, as to experiment: NCI-60 one-dose screen, 48 h (100 = growth as untreated, 0 = no growth, -100 = all killed)
Settings in all cases: 10 µM

The panel holds about 83,000 compounds, 20% with a hit somewhere; the sample as a whole holds those more often.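 Note: values are percent growth. 100 is the growth of untreated cells, values between 100 and 0 indicate rising inhibition; between -100 and 0 indicates cell death.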 A number with no mark means an inactive call. Activity calls are given as the source filed them. How the source made its calls: active means growth percent below 10; inactive means the rest.

Regarding `CC1(C)CC[C@]23CC[C@]4(C)[C@H](CC[C@@H]5[C@@]6(C)CC[C@H](N)C(C)(C)[C@@H]6CC[C@]54C)[C@H]2[C@H]1OC3=O`, the growth with HCT-15 colon is -91.7% (active); in the assay with HT29 colon it was -66.7% (active); in the assay on SNB-19 CNS it was -98.7% (active); in the assay on U251 CNS, -88.9% (active); in the assay on PC-3 prostate, -57.5% (active); with SK-MEL-5 melanoma, -100% (active). Further, the growth in the assay with UACC-62 melanoma is -96.1% (active); with LOX IMVI melanoma, -98.9% (active); in the assay on SK-MEL-28 melanoma, -100% (active); with SK-MEL-2 melanoma, -77.2% (active); in the assay on EKVX NSCLC it was -95.4% (active); with SN12C renal, -96% (active). Moreover, the growth is -96.7% (active) in the assay on UO-31 renal; -90.1% (active) in the assay with TK-10 renal; -100% (active) in the assay on ACHN renal; -98.2% (active) in the assay with CAKI-1 renal; -90.3% (active) in the assay with A498 renal; -32.4% (active) in the assay on CCRF-CEM leukemia.

For the molecule `CN1C(=O)N(C)C2SC(N/N=C/c3ccc(F)cc3)=NC21` (centres undefined), the growth is 26.1% in the assay on HCT-15 colon; 16.2% with HT29 colon; 23.7% in the assay with SNB-75 CNS; 43.1% in the assay with SNB-19 CNS; 66.2% in the assay with PC-3 prostate; 26.8% in the assay on SK-MEL-5 melanoma. For the same molecule, the growth is 18.4% in the assay on UACC-62 melanoma; 40% with LOX IMVI melanoma; 63.5% in the assay on SK-MEL-28 melanoma; 26.5% in the assay with SK-MEL-2 melanoma; 77.2% in the assay on EKVX NSCLC; 52.5% with SN12C renal. In addition, the growth in the assay on UO-31 renal was 47.7%; with TK-10 renal it was 72.4%; with ACHN renal, 60.1%; with CAKI-1 renal, 46.3%; in the assay on A498 renal, 57.6%; in the assay on CCRF-CEM leukemia, 40.3%. Also, in the assay with MOLT-4 leukemia, the growth was 45.4%.

For `O=C(c1ccc(O)cc1)C1[C@H](c2ccccc2Br)[C@@H](c2ccccc2)NC12C(=O)Nc1ccc(Br)cc12` (some centres undefined), the growth in the assay with HCT-15 colon was 36.8%; in the assay on HT29 colon, 26.8%; in the assay on SNB-75 CNS it was 31.5%; in the assay on SNB-19 CNS it was 53.4%; in the assay with PC-3 prostate, 23.3%; in the assay with SK-MEL-5 melanoma, 56.9%. Also, the growth with LOX IMVI melanoma was 15.8%; in the assay with SK-MEL-28 melanoma, 77.7%; in the assay on SK-MEL-2 melanoma, 38.1%; in the assay with EKVX NSCLC, 32%; in the assay with SN12C renal, 15.1%; in the assay with UO-31 renal it was 35.8%. Further, the growth in the assay on TK-10 renal is 76.2%; with ACHN renal it was 37.9%; in the assay with CAKI-1 renal, 24.1%; in the assay with A498 renal it was 80.5%; in the assay on CCRF-CEM leukemia, 31.4%; in the assay on MOLT-4 leukemia, 11%.

As to `Cc1ccc(C(=O)NCCCNc2nc(Nc3ccc(N4CCN(C)CC4)cc3)nc3ccsc23)cc1`, the growth in the assay on HCT-15 colon is 2.1% (active); with HT29 colon it was 8.64% (active); in the assay on SNB-19 CNS it was 71.6%; with U251 CNS it was 18.5%; with PC-3 prostate it was 37.9%; in the assay on SK-MEL-5 melanoma it was -15.2% (active). Further, the growth in the assay on UACC-62 melanoma is 24.1%; with LOX IMVI melanoma it was -22.6% (active); with SK-MEL-28 melanoma, -70.3% (active); in the assay with SK-MEL-2 melanoma, 81.8%; with EKVX NSCLC, 71.2%; in the assay on SN12C renal, 72.6%. The growth in the assay with UO-31 renal was 56.7%; in the assay with TK-10 renal, 87.2%; in the assay with ACHN renal, 30.5%; with CAKI-1 renal it was 54%; in the assay with A498 renal, 137%; in the assay with CCRF-CEM leukemia it was 4.37% (active).

As to `O=C(CSc1nnc(-c2c[nH]c3ccccc23)n1-c1ccccc1)Nc1ccc(C(=O)/C=C/c2ccc(Cl)cc2)cc1`, the growth in the assay with HCT-15 colon is 59.3%; with HT29 colon, 86.4%; in the assay with SNB-75 CNS, 80%; with SNB-19 CNS, 73.1%; with PC-3 prostate it was 58.9%; in the assay on SK-MEL-5 melanoma, 83.3%. Besides, the growth in the assay on UACC-62 melanoma was 62.8%; with LOX IMVI melanoma it was 67.6%; in the assay with SK-MEL-28 melanoma, 84.1%; with SK-MEL-2 melanoma it was 87.6%; in the assay on EKVX NSCLC it was 59%; in the assay on SN12C renal it was 83%. The growth in the assay on UO-31 renal was 45.8%; in the assay with TK-10 renal, 91.8%; in the assay on ACHN renal, 68.4%; in the assay on CAKI-1 renal, 68.2%; with A498 renal it was 90.7%; in the assay with CCRF-CEM leukemia, 83.7%. In addition, the growth in the assay with MOLT-4 leukemia is 58.8%.

As for `CN(C)c1ccc(/C=C/C(=O)c2ccc(NC(=O)CN3C(=O)NC(C)(c4ccccc4)C3=O)cc2)cc1` (centres undefined), the growth in the assay with HCT-15 colon is 26.9%; in the assay on HT29 colon, 19.5%; in the assay on SNB-75 CNS, 80.6%; in the assay with SNB-19 CNS, 70.5%; with PC-3 prostate it was 43.3%; in the assay with SK-MEL-5 melanoma it was 23.2%. The growth in the assay on UACC-62 melanoma is 46.6%; in the assay with LOX IMVI melanoma, 41.4%; in the assay with SK-MEL-28 melanoma, 70.7%; in the assay on SK-MEL-2 melanoma, 76.5%; in the assay with EKVX NSCLC, 66.4%; with SN12C renal, 73.4%. Further, the growth was 57.7% in the assay on UO-31 renal; 97.3% with TK-10 renal; 59.8% in the assay on ACHN renal; 66.4% in the assay on CAKI-1 renal; 85.5% in the assay with A498 renal; 53.1% in the assay with CCRF-CEM leukemia. Besides, the growth with MOLT-4 leukemia is 36.6%.

Regarding `O=C(Nc1cccc([N+](=O)[O-])c1)Nc1cccc([N+](=O)[O-])c1`, the growth was 62.7% with HCT-15 colon; 87.3% in the assay with HT29 colon; 90.5% with SNB-75 CNS; 81.7% with SNB-19 CNS; 52% with PC-3 prostate; 69.6% in the assay on SK-MEL-5 melanoma. Also, the growth in the assay on UACC-62 melanoma is 68.5%; in the assay on LOX IMVI melanoma it was 87.7%; in the assay on SK-MEL-28 melanoma, 88.7%; in the assay with SK-MEL-2 melanoma, 91.1%; in the assay on EKVX NSCLC it was 77.1%; in the assay on SN12C renal, 82.4%. In addition, the growth was 63.9% in the assay on UO-31 renal; 84.2% with TK-10 renal; 84.8% in the assay with ACHN renal; 83.7% with CAKI-1 renal; 94.4% with A498 renal; 69.7% in the assay with CCRF-CEM leukemia. In addition, the growth in the assay on MOLT-4 leukemia is 76.4%.

As to `COc1ccc(C(=O)/C=C/c2cc(F)cc(C(F)(F)F)c2)cc1S(N)(=O)=O`, the growth in the assay with HCT-15 colon is -77.9% (active); in the assay on HT29 colon, -68.3% (active); in the assay with SNB-75 CNS, 63.2%; in the assay with SNB-19 CNS, -92.6% (active); with PC-3 prostate it was -10.2% (active); in the assay on SK-MEL-5 melanoma, 3.71% (active). In addition, the growth in the assay on UACC-62 melanoma was -55.5% (active); with LOX IMVI melanoma, -91.3% (active); with SK-MEL-28 melanoma, -68.4% (active); with SK-MEL-2 melanoma, 12.8%; in the assay with EKVX NSCLC, 7.02% (active); with SN12C renal, -69.1% (active). Further, the growth in the assay with UO-31 renal was -92.7% (active); in the assay on TK-10 renal, -12.4% (active); with ACHN renal it was -100% (active); in the assay on CAKI-1 renal, -85.7% (active); in the assay with A498 renal, 88.2%; with CCRF-CEM leukemia, 4.86% (active). The growth in the assay with MOLT-4 leukemia is 1.63% (active).
